Drawing on ChEMBL document CHEMBL3433997, “St. Jude Leishmania screening dataset” (2016), this text covers inhibition for 32 compounds.

Type in all cases: functional
Test [1] has as its target Solute carrier family 2, facilitated glucose transporter member 1 (Homo sapiens) (UniProt P11166). The test can be described thus: ST_JUDE_LEISH: Cytotoxicity at 2uM final concentration against transgenic Leishmania Mexicana promastigotes LmGLUT1 that are glucose transport deficient and complemented with the human glucose transporter GLUT1. Activity is measured by DNA content using SYBR green in vitro.

Test [2] deals with Hexose transporter 1 (Plasmodium falciparum) (UniProt O97467). The test can be described thus: ST_JUDE_LEISH: Cytotoxicity at 2uM final concentration against transgenic Leishmania Mexicana promastigotes LmPfHT that are glucose transport deficient and complemented with the Plasmodium falciparum hexose transporter. Activity is measured by DNA content using SYBR green in vitro.
Test [3] deals with Glucose transporter (Leishmania mexicana) (UniProt O61059). The test can be described thus: ST_JUDE_LEISH: Cytotoxicity at 2uM final concentration against transgenic Leishmania Mexicana promastigotes LmGT2 that are glucose transport deficient and complemented with the L. Mexicana glucose transporter 2. Activity is measured by DNA content using SYBR green in vitro.

The structures appear in SMILES notation.

Solute carrier family 2, facilitated glucose transporter member 1 (Homo sapiens), sequence (P11166 whole entry): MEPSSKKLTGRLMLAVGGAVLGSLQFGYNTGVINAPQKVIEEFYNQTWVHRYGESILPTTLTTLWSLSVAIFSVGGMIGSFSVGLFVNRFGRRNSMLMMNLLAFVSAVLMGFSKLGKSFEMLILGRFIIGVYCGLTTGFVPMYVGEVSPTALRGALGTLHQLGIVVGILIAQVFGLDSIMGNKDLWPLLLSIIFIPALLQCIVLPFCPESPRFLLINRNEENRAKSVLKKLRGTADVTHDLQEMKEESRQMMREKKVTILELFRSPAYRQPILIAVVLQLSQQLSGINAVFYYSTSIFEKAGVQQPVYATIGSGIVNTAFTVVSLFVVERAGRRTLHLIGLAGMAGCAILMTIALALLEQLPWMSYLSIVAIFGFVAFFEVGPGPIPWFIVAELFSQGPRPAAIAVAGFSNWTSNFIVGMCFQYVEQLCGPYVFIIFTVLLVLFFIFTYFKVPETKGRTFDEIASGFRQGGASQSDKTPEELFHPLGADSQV

For the compound `O=c1nc(C=Cc2ccc(Br)cc2)oc2ccccc12`, the values for the inhibition in test [1], in test [2] and in test [3] were 3.24%, 2.44% and 3.63%, respectively.

Turning to `COc1c(C2CCN(CCCCNC(=O)c3cc(-c4ccc(Cl)cc4)oc3C)CC2)ccc2c1CCCC2`, the inhibition in test [1] was found to be 9.04%; in test [2], 9.78%; in test [3] it was 5.26%.

Regarding `CCOC(=O)c1ccc(NC(=O)N[C@H]2CCN(CCCCCNC(=O)/C=C/c3ccc(Cl)c(Cl)c3)C2)cc1`, the results for the inhibition in test [1], in test [2] and in test [3] were 4.4%, 2.51% and 5.84%, respectively.

Regarding `CS(=O)(=O)N(c1ccccc1)c1cc(C(=O)N[C@@H](Cc2ccccc2)[C@H](O)CNC2CC2)cc(N2CCCC2=O)c1`, the inhibition in test [1] is 4.45%; in test [2], 5.62%; in test [3] it was 4.38%.

In the case of `COc1cccc(NC(=O)Nc2c(-c3cccc(C(F)(F)F)c3)c(C(F)(F)F)nn2C)c1`, the inhibition is 0.7% in test [1], 1.76% in test [2] and 0.37% in test [3].

Turning to `CC(OC(=O)c1ccc(C(=O)NCC2CC2)cc1)C(C)(C)C` (stereo unspecified), the figures for the inhibition in test [1], in test [2] and in test [3] were 4.1%, 3.44% and -0.96%, respectively.

For `COc1ccc(C(=O)CC(=O)c2ccc(OC)cc2OC)c(OC)c1`, the results for the inhibition in test [1], in test [2] and in test [3] were 6.03%, 4.03% and 4.43%, respectively.

Turning to `CC(C)CNCc1ccc(OCc2cccc(COc3ccc(CNCC(C)C)cc3I)c2)c(I)c1`, the inhibition in test [1] came out at 2.2%; in test [2], 1.42%; in test [3], 2.23%.

In the case of `CCc1ccc(CN2CCC(CN(c3ccc(N4CCOCC4)c(F)c3)S(=O)(=O)c3ccc(C(C)(C)CC)cc3)CC2)cc1`, the inhibition in test [1] worked out at 3.54%; in test [2] it was 0.74%; in test [3], 3.68%.

`O=C(Nc1cc(Cl)cc(Cl)c1)Nc1ccnc2ccccc12`: the results for the inhibition in test [1], in test [2] and in test [3] were 2.68%, 2.02% and -2.71%, respectively.

With `O=C(Nc1ccc(OC2CCN(Cc3ccccc3)CC2)c(Cl)c1)c1ccsc1`, the inhibition in test [1] was found to be 2.2%; in test [2], 2.35%; in test [3], 2.24%.

With `Fc1ccc(CNc2ncc(-c3ccsc3)c(-c3nccs3)n2)cc1`, the inhibition in test [1] worked out at 0.01%; in test [2], 4.04%; in test [3] it was 0.95%.

Consider `CC(C)COc1ccc(Cl)cc1Cc1ccc(-c2nc3ccc(C(F)(F)F)cc3[nH]2)o1`, for which the inhibition is 0.04% in test [1], 0.46% in test [2] and 2.13% in test [3].

`CCN(CC)Cc1cccc(-c2cc3c(-c4ccc(C(=O)O)c(C(C)C)c4)ccnc3[nH]2)c1OC`: the inhibition in test [1] is 12%; in test [2] it was 8.43%; in test [3] it was 7.3%.

For `N=C(NCc1ccccc1)Nc1nc(-c2ccc(OCCCn3ccnc3)cc2)cs1`, the inhibition in test [1] turned out to be 29.9%; in test [2], 35.3%; in test [3], 15.5%.

Take `CCCCCC(=O)N1CCOC(CCN2CCc3c(c4ccccc4n3C)C2)(c2ccc(Cl)c(Cl)c2)C1` (stereo unspecified): the values for the inhibition in test [1], in test [2] and in test [3] were 10.5%, 7.81% and 9.52%, respectively.

`Cc1cccc2nc(-c3ccc(-c4ccc(C(=O)NCCc5cn(C)cn5)cc4)s3)[nH]c12`: the inhibition in test [1] came to 4.34%; in test [2], 5.34%; in test [3], 2.6%.

`CN(C)c1nc(NCc2ccccc2)nc(N/N=C/c2cc([N+](=O)[O-])ccc2O)n1`: the inhibition in test [1] was -1.92%; in test [2], -1.79%; in test [3], -1.5%.

Take `COc1ccc2nccc([C@@H](O)CN3CCC(NC(=O)c4cccc(C(=O)c5ccccc5)c4)CC3)c2c1`: the results for the inhibition in test [1], in test [2] and in test [3] were -1.15%, 0.28% and 0.47%, respectively.

As to `O=C(Nc1cccc(-c2ccc(-c3nc4cc(F)ccc4[nH]3)cc2)c1)c1cccnc1`, the inhibition was 7.59% in test [1], 7.21% in test [2] and 6.47% in test [3].

With `CC1=NN(c2ccc(C)c(C)c2)C(=O)C1=NNc1cccc(-c2cccc(NC(=O)OC(C)(C)C)c2)c1O`, the inhibition was 1.48% in test [1], 1.44% in test [2] and 0.04% in test [3].

As for `COc1ccc2nccc([C@@H](O)CN3CCC(NCCNc4cccc(F)c4)CC3)c2c1`, the inhibition in test [1] turned out to be 6.07%; in test [2], 11.1%; in test [3], 0.95%.

As for `Cc1cc(CNCCCCCNCc2ccc(Cl)cc2)ccc1O`, the figures for the inhibition in test [1], in test [2] and in test [3] were 1.35%, 1.91% and 2.91%, respectively.

Turning to `Cc1cccc2nc(-c3cccc(-c4cccc(NC(=O)NC5CC5c5ccccc5)c4)c3)[nH]c12` (stereo unspecified), the figures for the inhibition in test [1], in test [2] and in test [3] were 1.8%, 2.2% and 5.21%, respectively.

As to `O=C(NCc1ccc2c(c1)OCO2)c1nn(CCN2CCC(N3CCCC3)CC2)cc1-c1ccc(Cl)c(Cl)c1`, the inhibition in test [1] was found to be 2.53%; in test [2], 0.54%; in test [3], 0.75%.

On to `CCc1cn2c3c(cc(C(=O)N[C@@H](Cc4cc(F)cc(F)c4)[C@H](O)CNC4CCOCC4)cc13)N(C)S(=O)(=O)CC2`, for which the results for the inhibition in test [1], in test [2] and in test [3] were 0.86%, -1.91% and -0.48%, respectively.

Consider `COc1ccc(Nc2nc(NC3CCN(C)CC3)cc(-c3ccc(OC)cc3)n2)cc1`, for which the inhibition in test [1] is 2.07%; in test [2] it was 2.61%; in test [3], 2.87%.

Consider `COc1ccc2nc3cc(Cl)ccc3c(NCCCCN)c2c1`, for which the inhibition in test [1] was found to be 2.17%; in test [2] it was 1.49%; in test [3] it was 0.04%.

Take `CCC(=O)c1ccc(-c2ccc(=O)n(CC(=O)N(CCN(CC)CC)Cc3ccc(-c4ccc(C(F)(F)F)cc4)cc3)n2)cc1`: the inhibition in test [1] was 0.37%; in test [2], 1.05%; in test [3], -1.47%.

`CCCCCCCCCn1c(NCc2cc(Cl)ccc2O)nc2ccccc21`: the inhibition in test [1] came to 2.6%; in test [2] it was 1.33%; in test [3], 0.42%.

With `O=C(Nc1ccc(Cn2ncc(N3CCCNCC3)c(Cl)c2=O)cc1)Nc1cc(Cl)cc(Cl)c1`, the inhibition was determined as 2.15% in test [1], 3.38% in test [2] and 0.75% in test [3].

For `OC(CNCc1ccccc1OCc1ccccc1)c1cccc(I)c1` (stereo unspecified), the inhibition was 3.99% in test [1], 5.42% in test [2] and 0.61% in test [3].
